Screening data from PubChem.
Rows were chosen to be rich in hits. Some 1.3% of all compounds tested hit in one or more screens of this group.
AGP1-GFP MLPCN: modulators of AGP1-GFP expression in yeast TOR pathway, primary screen, cell-based, multiplex flow cytometry, S. cerevisiae, MLPCN library. 3 h; GFP as percent of DMSO wells. GFP response vs DMSO, % at 10 µM. 320,000 tested, 0.02% active. AID 2066, 2009;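 active = GFP response relative to DMSO above a set limit, near screen average plus 3 SD, cut at about 150% in these data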;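 note: median GFP channel fluorescence of the gated AGP1 strain per well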
Efflux pump mplx: inhibitors of Candida efflux pumps in yeast, primary screen, S. cerevisiae, Nile Red, multiplex; S. cerevisiae Candida pump triplex; inhibition, % at 10 µM; 330,000 tested, 0.44% active;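 active = plate passing quality check with inhibition over a set limit, or well fluorescence over plate mean plus 4 SD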;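 note: Nile Red retained in pooled yeast measured as flow cytometry median fluorescence; 0% = buffer negative control and 100% = Enniatin B positive control; higher means more Nile Red kept so more efflux inhibition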
MEP2-GFP yeast: modulators of MEP2-GFP levels in yeast, primary screen, S. cerevisiae, multiplex flow cytometry, MLPCN library; S. cerevisiae MEP2-GFP strain, 3 h; 100% = DMSO control level; GFP response vs DMSO, % at 10 µM; 330,000 tested, 0.51% active;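 active = GFP response versus DMSO above a set limit, roughly screen mean plus 3 SD, cut at about 180% in these data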;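 note: median GFP fluorescence of the barcode-gated MEP2-GFP cells per well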
CIT2 TOR yeast: modulators of CIT2-GFP expression in yeast, primary screen, S. cerevisiae, GFP fusion, multiplex flow cytometry, MLPCN library. 320,000 tested, 0.065% active. S. cerevisiae CIT2-GFP strain, 3 h; 100 means same as DMSO wells. GFP response vs DMSO, % at 10 µM;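 active = GFP response relative to DMSO above a set limit, near the screen mean plus 3 SD, cut at about 150% in these data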;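 note: ratio of well median GFP fluorescence to mean of DMSO wells on the plate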
RPL19A TOR yeast: RPL19A-GFP expression modulators in yeast, primary screen, cell-based, S. cerevisiae, multiplex flow cytometry, MLPCN. S. cerevisiae RPL19A-GFP strain, 3 h; stronger effect = lower value. percent response vs DMSO, % at 10 µM. 330,000 tested, 0.3% active. AID 2025, 2009;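 active = percent response vs DMSO below 50%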;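 note: median channel GFP fluorescence of the barcoded RPL19A-GFP strain; ratio of sample median GFP to plate DMSO average so 100% = DMSO; lower means less RPL19A-GFP as with rapamycin TOR inhibition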
LAP4 TOR yeast: modulators of LAP4-GFP expression in yeast, primary screen, S. cerevisiae, multiplex flow cytometry, MLPCN library; 3 h; median GFP as percent of DMSO wells; GFP response vs DMSO, % at 10 µM; 320,000 tested, 0.34% active;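 active = GFP response vs DMSO above a set limit, about the screen mean plus 3 SD, cut at about 150% in these data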
LAP4-GFP pick2: LAP4-GFP expression modulators in yeast, confirmation, cell-based, second cherry pick, flow cytometry. shares compounds with LAP4 TOR yeast. S. cerevisiae LAP4-GFP strain, 3 h. GFP response vs DMSO, % at 10 µM. 590 tested, 20% active. AID 2621, 2010;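 active = GFP signal as percent of the solvent control above about 150%, meaning raised reporter expression, limit read from the data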;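 note: ratio of well median GFP fluorescence to plate DMSO mean so 100% = DMSO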
MEP2 cherry2: modulators of MEP2-GFP levels in yeast, confirmation, S. cerevisiae, flow cytometry GFP, second cherry picks; shares compounds with LAP4 TOR yeast; S. cerevisiae MEP2-GFP strain, 3 h; GFP response vs DMSO, % at 10 µM; 590 tested, 10% active; AID 2622, 2010;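 active = GFP signal above 150% of the solvent control wells, that is a rise of more than half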;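 note: median channel GFP fluorescence of all gated yeast cells per well; ratio of median GFP to plate DMSO average so 100% = DMSO level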
RPL19A GFP CP2: RPL19A-GFP modulators in TOR pathway yeast, confirmation, cell-based, S. cerevisiae, flow cytometry, second cherry pick | shares compounds with LAP4 TOR yeast | S. cerevisiae RPL19A-GFP strain, 3 h; stronger effect = lower value; 100% means same as DMSO wells | 590 tested, 3% active | GFP response vs DMSO, % at 10 µM;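 active = under 65% GFP response relative to DMSO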;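 note: median GFP channel fluorescence per well over the all cells gate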
CIT2-GFP pick2: modulators of CIT2-GFP expression in yeast, confirmation, flow cytometry, second cherry pick, single plex | S. cerevisiae CIT2-GFP strain, 3 h; DMSO control wells read 100% | 590 tested, 8% active | AID 2624, 2010 | GFP response vs DMSO, % at 10 µM | shares compounds with LAP4 TOR yeast;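 active = GFP response vs DMSO above about 150%, limit read from the data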;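 note: median green fluorescence per well over all gated yeast cells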
AGP1 GFP CP2: AGP1-GFP expression modulators, hit retest, confirmation, cell-based, flow cytometry, S. cerevisiae, cherry pick set 2 | shares compounds with LAP4 TOR yeast | S. cerevisiae AGP1-GFP strain, 3 h | percent response vs DMSO, % at 10 µM | 590 tested, under 10 active;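 active = over 150 percent of DMSO response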;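 note: median GFP channel fluorescence over all cells without mother daughter split; sample median GFP divided by mean DMSO control so 100% equals DMSO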
Yeast autofluor: compound autofluorescence in yeast s288c, dose response, artefact control for yeast TOR pathway GFP screen, s288c strain; shares compounds with LAP4 TOR yeast; fluorescence change (kMESF span) at 33 µM; S. cerevisiae s288c, 520 nm autofluorescence, flow cytometry, 3 h; stronger effect = higher value; zero means same as solvent-only cells; AID 2757, 2010; 610 tested, under 10 active;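 active = fluorescence span over the dose series, or activity score, above about 33, limit read from the data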
s288c autofl DR: autofluorescence of compounds in yeast s288c, dose response, artefact control for yeast TOR pathway GFP screen, primary hits, KU SAR, s288c parental; shares compounds with LAP4 TOR yeast; S. cerevisiae s288c parental, compound autofluorescence, flow cytometry, 3 h; fluorescence change (span) at 33 µM; 110 tested, under 10 active; AID 488829, 2010;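 active = fluorescence change span, or the activity score built from it, above 25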
TORC1 bypass: wild-type yeast growth inhibition sparing TORC1 bypass cells, mechanism study for yeast TOR pathway GFP screen, BY4741 wild type, TORC1 bypass strain; 120 tested, under 10 active; shares compounds with LAP4 TOR yeast; S. cerevisiae BY4741 spot growth rating, 48-72 h; stronger effect = lower value; AID 504456, 2011; growth rating (0-3) at 30 µM;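 active = growth rating at most 1 for wild type yeast while the TORC1 bypass strain still grows fully, rated 3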
* = called active by the depositor; nt = not tested or not shown; + = active, no number.

SMILES	AGP1-GFP MLPCN	Efflux pump mplx	MEP2-GFP yeast	CIT2 TOR yeast	RPL19A TOR yeast	LAP4 TOR yeast	LAP4-GFP pick2	MEP2 cherry2	RPL19A GFP CP2	CIT2-GFP pick2	AGP1 GFP CP2	Yeast autofluor	others
COc1ccc(NS(=O)(=O)c2cc(C)ccc2C)cc1	nt	-0.1	98.1	91.7	94.3	106.0	nt	nt	nt	nt	nt	nt
CCOC(=O)c1c(C)[nH]c(C)c1C(=O)COC(=O)/C=C/c1ccc(OC(F)F)cc1	115.1	0.2	121.7	102.4	103.8	111.2	nt	nt	nt	nt	nt	nt
COc1cccc(-c2ncc3ccccc3c2COC(=O)c2ccc(Br)cc2)c1	94.5	-0.1	84.8	84.0	92.7	111.6	nt	nt	nt	nt	nt	nt
CCC(=O)N1CCC2(CC1)Oc1ccc(F)cc1C(=O)C21CC(c2ccc(Cl)cc2)=NO1 (configuration not stated)	83.5	0.2	95.5	90.3	97.1	125.7	nt	nt	nt	nt	nt	nt
CC(c1ccccc1)N1C(=O)/C(=C/c2ccncc2)SC1=S (configuration not stated)	89.6	0.0	82.0	73.4	84.0	193.7*	260.5*	124.0	78.8	98.7	97.2	0.81
COc1ccccc1-c1cc(Nc2cc(C)[nH]n2)nc(NCc2ccccc2)n1	nt	nt	nt	nt	nt	nt	nt	nt	nt	nt	nt	nt	TORC1 bypass=3
CCN(CC)C(=O)Cn1c(=O)oc2ccccc21	108.8	-0.1	96.3	94.0	98.2	115.4	nt	nt	nt	nt	nt	nt
CCOc1ccccc1/C=c1\sc2ncnn2c1=O	65.8	0.0	86.7	67.6	97.4	274.8*	226.4*	111.8	108.3	109.9	89.0	0.91
Cc1ccc(NC(=O)COC(=O)c2c[nH]c3ccccc23)cc1C	103.5	0.0	98.4	90.3	104.0	106.7	nt	nt	nt	nt	nt	nt
C=CCOc1ccc(/C(O)=C2/C(=O)C(=O)N(CCCN3CCOCC3)C2c2ccc(OC)cc2)cc1 (configuration not stated)	99.6	-0.1	100.4	98.8	96.9	98.7	nt	nt	nt	nt	nt	nt
CC[C@@]1(c2ccccc2OC)ON(c2ccccc2C(F)(F)F)C1=O	73.4	0.4	80.0	87.7	93.1	115.9	147.3	111.8	101.2	107.1	104.4	0.6
O=C(c1ccccc1)c1ccccc1N1C(=O)C=CC1=O	85.3	-0.1	86.6	69.7	81.3	327.2*	nt	nt	nt	nt	nt	1.12
CC(=O)c1sc(NC(=O)CCN2C(=O)c3ccccc3C2=O)nc1C	91.3	0.1	98.5	103.2	111.6	65.1	nt	nt	nt	nt	nt	nt
O=C(NNC(=O)c1sccc1-n1cccc1)c1cccc(Cl)c1	100.3	0.1	89.4	88.0	82.4	202.7*	94.2	96.1	100.8	107.1	95.2	nt
COc1ccc(N2CCN(C(=O)c3ccc(Br)cc3)CC2)c([N+](=O)[O-])c1	121.9	0.8	99.2	72.0	90.2	198.6*	nt	nt	nt	nt	nt	2.34
NC(=O)COC(=O)C1CSC2(c3ccc(F)cc3)CCC(=O)N12 (configuration not stated)	93.7	-0.1	99.1	91.0	101.6	89.5	nt	nt	nt	nt	nt	nt
CC(=O)Oc1ccc(-c2ccc(C(=O)NCCc3ccc(S(N)(=O)=O)cc3)cc2)cc1	99.8	0.8	104.4	102.6	102.5	90.5	nt	nt	nt	nt	nt	nt
O=C(NNC(=S)NC(=O)c1ccco1)c1ccc(F)cc1	120.0	0.0	116.3	103.4	98.5	217.6*	nt	nt	nt	nt	nt	1.5
Cc1cc(SCc2cccc(C(F)(F)F)c2)nc(=O)[nH]1	112.6	-0.1	114.8	111.2	108.2	112.6	nt	nt	nt	nt	nt	nt
O=c1cc(CSc2ccc(Cl)cc2)nc(-c2ccccn2)[nH]1	74.1	0.0	86.7	88.1	82.7	211.2*	263.5*	169.4*	85.8	121.0	107.0	-0.3	s288c autofl DR=0.59;TORC1 bypass=0
ClC(Cl)(c1nnnn1-c1ccccc1)c1nnnn1-c1ccccc1	64.4	-0.2	82.9	86.4	93.1	232.1*	264.5*	148.5	92.2	132.1	96.2	1.6
CC(C)(C)C(=O)NC(=S)NNC(=O)c1ccc(-c2ccccc2)cc1	88.1	0.2	125.9	93.7	88.6	246.4*	nt	nt	nt	nt	nt	1.43	s288c autofl DR=0.73;TORC1 bypass=3
Cc1cc(C)c2c(N)c(C(=O)NN)sc2n1	97.0	0.1	96.6	87.6	93.2	108.0	nt	nt	nt	nt	nt	nt
COc1cc(OC)cc(C(=O)NC(=S)Nc2ccc3[nH]c(=O)[nH]c3c2)c1	102.7	0.0	104.2	96.5	109.8	92.4	nt	nt	nt	nt	nt	nt
O=c1c2ccccc2ncn1-c1ccccc1C(F)(F)F	96.5	0.0	100.1	95.3	94.2	99.9	nt	nt	nt	nt	nt	nt
CN1CCN(NC(=O)Nc2ccc([N+](=O)[O-])cc2)CC1	98.8	0.2	104.1	96.5	100.3	103.5	nt	nt	nt	nt	nt	nt
O=C(COC(=O)c1cc[n+]([O-])cc1)Nc1c(Cl)cccc1C(F)(F)F	106.2	-0.1	106.2	106.8	100.8	108.1	nt	nt	nt	nt	nt	nt
CC1=CC(=O)c2c(O)ccc(O)c2C1=O	101.3	1.0*	139.5	100.2	95.7	195.1*	196.2*	276.2*	103.4	132.3	96.9	nt
Cc1nnc(SCC(=O)NNC(=O)c2ccccc2)n1N	101.5	-0.1	99.5	96.4	101.8	102.6	nt	nt	nt	nt	nt	nt
O=c1cc(-c2ccccc2)cc(-c2ccccc2)n1O	89.1	-0.2	97.3	69.5	99.3	193.7*	137.3	188.7*	70.2	125.2	62.8	1.2
